Records with an inconclusive call do not appear. The source made the active and inactive calls. The call rests on the fitted dose curve; in most records, active means well fitted inhibition curve with a large enough effect in the repeat runs; inconclusive means weak or mixed curves, or effect the other way; inactive means no such curve, though single readings can be large or run the other way.

The test is described as follows: qHTS assay to identify small molecule antagonists of the retinoic acid receptor (RAR) signaling pathway (AID 1159552; further: nearly all actives have a fitted effect of over 50% in size). The settings on record: C3RL4 RARE luciferase reporter, retinol-stimulated, 6 h; series mostly up to 92.4 µM. The text has this: National Center for Advancing Translational Sciences [NCATS]
NIH Chemical Genomics Center [NCGC]
U.S. Environmental Protection Agency [EPA]
National Institutes of Environmental Health Sciences [NIEHS]
National Toxicology Program [NTP]
U.S. Food and Drug Administration [FDA]
All-trans Retinoic acid (atRA) is the potent natural metabolite of retinol and plays an important role in normal embryonic development and maintenance of cellular phenotype in adult animals. atRA is the activating ligand for the retinoic acid receptors (RARs) which form heterodimers with retinoid X receptors (RXRs) on the retinoic acid response element (RARE). Through activation of the RAR/RXRs nuclear receptors, atRA regulates the transcription of a large number of protein-coding genes and regulatory RNAs. Intracellular levels of atRA are controlled by the retinol signaling pathway (RSP) that regulates the biosynthesis and catabolism of atRA to maintain physiological levels. Chemicals that interfere with the RSP can cause abnormal intracellular levels of atRA and therefore are potential developmental toxicants. To assess compounds for the potential adverse effect on embryonic development through interfering with retinol signaling, a cell-based RARE luciferase reporter gene assay was used. C3RL4 cell line (OARSA/CFSAN/FDA, Laurel, MD) was used to screen Tox21 10K compound library for identifying inhibitors of the RSP.
Tox21 Assay Protocol Summary:
C3RL4 cells were seeded at 1,000/well in 4 uL of assay medium into white solid 1,536-well tissue culture plates (Greiner Bio-One North America Inc. Monroe, NC) using a Multidrop Combi (Thermo Scientific, Waltham, MA) dispenser. After incubation at 37 C and 5% CO2 for an overnight, 23 nL of compounds dissolved in DMSO, positive control or DMSO only were transferred by a Pintool station (Kalypsys, San Diego, CA). One ul of 1 uM (final concentration) of Retinol was added right after the compound addition by using a Flying Reagent Dispenser (FRD) (Aurora Discovery, San Diego, CA). After 6 hr incubation at 37 C and 5% CO2, 5 uL of Amplite Luciferase reagent (AAT Bioquest Inc. Sunnyvale, CA) was added to each assay plate using an FRD. Luminescence was quantified on a ViewLux plate reader (PerkinElmer, Waltham, MA) after 30 min incubation at room temperature.
In general terms: Quantitative high-throughput screening tests each substance at several concentrations.
In the case of `O=C(O)c1ccccc1C(=O)O`, the result was inactive.

For `CC(CCl)OP(=O)(OC(C)CCl)OC(C)CCl` (stereo not given), the result was inactive.

Turning to `C[C@]12CCC(=O)C=C1CC[C@@H]1[C@@H]2[C@@H](O)C[C@@]2(C)[C@H]1CC[C@]2(O)C(=O)CO`, the compound was called inactive.

For the compound `Cc1ccc(C(C)C)c(O)c1`, the compound was classed as inactive.

On to `CCCCCCCO`, for which the call was inactive.

With `Clc1ccccn1`, the result was inactive.

For `OCc1cccc(Oc2ccccc2)c1`, the call was inactive.

On to `C=Cc1ccc(C)cc1`, for which the compound was called inactive.

In the case of `CC(O)CC(C)(C)O` (stereo not given), the compound was called inactive.

With `CC(=O)OCc1ccccc1`, the outcome was inactive.

For `CCOC(=O)c1ccc(N)cc1`, the call was inactive.

Regarding `CCCCCCCCCCCCCCCCO`, the compound was called inactive.

Take `CC(C)CC(=O)CC(C)CC(C)C` (stereo not given): the compound was classed as inactive.

Regarding `O=C(O)Cn1c(=O)n(Cc2ccc(Br)cc2F)c(=O)c2ccc(Cl)cc21`, the outcome was inactive.

`CCOCC(=O)O`: the result was inactive.

With `Cc1ccc([N+](=O)[O-])cc1S(=O)(=O)O`, the compound was classed as inactive.

As to `COc1ccc([N+](=O)[O-])cc1N`, the outcome was inactive.

Turning to `CC(=O)Oc1ccc(C)cc1`, the compound was classed as inactive.

On to `COCCOC(=O)c1ccccc1C(=O)OCCOC`, for which the compound was classed as inactive.

`CC(C)(C)c1cc(Cc2cc(C(C)(C)C)c(O)c(C(C)(C)C)c2)cc(C(C)(C)C)c1O`: the compound was classed as inactive.

`CC(C)CCCCCCCOC(=O)CCCCC(=O)OCCCCCCCC(C)C`: the compound was classed as inactive.

In the case of `c1ccc2c(c1)Cc1ccccc1-2`, the compound was called inactive.

With `CC1(C)NC(=O)NC1=O`, the outcome was inactive.

Turning to `C=C(C)CNCC`, the outcome was inactive.

Turning to `COC(=O)c1cccnc1`, the result was inactive.

For `Nc1nc(N)nc(-c2ccccc2)n1`, the compound was classed as inactive.

As to `NCCCCCCN`, the compound was called inactive.

With `CC(CCO)CC(C)(C)C` (stereo not given), the outcome was inactive.

Turning to `Cc1ccc(S(=O)(=O)N=C=O)cc1`, the result was inactive.

For the compound `COC(=O)CCCC(=O)OC`, the outcome was inactive.

For `CC(C)CC(C)O` (stereo not given), the result was inactive.

As to `O=C(O)CCCCCCCCC(=O)O`, the outcome was inactive.

On to `O=S(=O)(O)c1ccc(N=Nc2c(O)ccc3cc(S(=O)(=O)O)ccc23)cc1`, for which the compound was called inactive.

Consider `CC(=O)CCC=C(C)C`, for which the result was inactive.

Regarding `CCCCOC(=O)c1ccc(N)cc1`, the outcome was inactive.

As to `O=C(O)c1ccc(S(=O)(=O)N(Cl)Cl)cc1`, the compound was called inactive.

As to `CN(C)CCOC(=O)COc1ccc(Cl)cc1`, the compound was classed as inactive.

As to `CCOC(=O)n1ccn(C)c1=S`, the result was inactive.

Regarding `C=CC(=O)OCCC(=O)O`, the outcome was inactive.

Consider `CC1(C)S[C@@H]2[C@H](NC(=O)COc3ccccc3)C(=O)N2[C@H]1C(=O)O`, for which the compound was classed as inactive.

For the origin of these results see PubChem BioAssay (Tox21).
